Results from PubChem BioAssay (Tox21).
Records with an inconclusive call do not appear. Where a call stands in place of a potency, no number is given. The source made the active and inactive calls. Calls follow the shape of the full dose curve.

target: Retinoic acid receptor RXR-alpha (Homo sapiens) (UniProt P19793); test: qHTS assay to identify small molecule agonists of the RXR signaling pathway (AID 1159527); conditions: HEK293T RXRa-UAS-bla, beta-lactamase ratio, 16 h; series mostly up to 76.8 µM; also: nearly all actives have a fitted effect of over 35% in size
Method in brief: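 Cells plated at 2,000/well, rested 5 hr at 37 C, pin-dosed with DMSO compound solutions, incubated 16 hr, then loaded with B/G FRET substrate for 2 hr at RT before dual-emission fluorescence reading.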
Potency is read from the fitted curve at half-maximal effect.

Retinoic acid receptor RXR-alpha (Homo sapiens), sequence (P19793 whole entry, looked up): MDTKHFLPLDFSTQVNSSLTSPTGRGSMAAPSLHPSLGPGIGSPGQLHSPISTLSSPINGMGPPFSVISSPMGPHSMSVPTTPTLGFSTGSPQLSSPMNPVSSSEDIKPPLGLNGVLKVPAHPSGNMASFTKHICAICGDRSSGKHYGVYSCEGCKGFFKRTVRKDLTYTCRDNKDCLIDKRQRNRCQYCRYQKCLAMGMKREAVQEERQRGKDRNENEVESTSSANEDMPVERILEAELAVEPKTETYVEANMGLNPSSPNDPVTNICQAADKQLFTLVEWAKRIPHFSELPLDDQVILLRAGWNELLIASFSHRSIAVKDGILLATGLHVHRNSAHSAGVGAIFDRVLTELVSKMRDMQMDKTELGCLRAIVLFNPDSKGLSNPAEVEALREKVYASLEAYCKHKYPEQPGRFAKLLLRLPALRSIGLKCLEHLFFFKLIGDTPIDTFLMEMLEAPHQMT

SMILES	Potency	activation
CN(CCOc1ccc(NS(C)(=O)=O)cc1)CCc1ccc(NS(C)(=O)=O)cc1	inactive	–
CCCCCCOC(=O)CC	inactive	–
O=S(=O)(O)CCN1CCN(CCO)CC1	inactive	–
Cc1cc(C(C)(C)C)c(O)c(C)c1CC1=NCCN1	inactive	–
CC(C)(C)c1n[nH]c(=S)n(N)c1=O	inactive	–
CCC(C)NC(N)=O (centres undefined)	inactive	–
Oc1cn2c(n1)Nc1ccc(Cl)c(Cl)c1C2	–	5.44% [at 15.8 µM] (inactive)
Cc1nc2n(c(=O)c1CCN1CCC(c3noc4cc(F)ccc34)CC1)CCC[C@H]2O	–	4.51% [at 15.8 µM] (inactive)
NS(=O)(=O)c1ccc(NC(=O)CCC(=O)O)cc1	inactive	–
C=C(C)C(=O)OCC(C)(C)COC(=O)C(=C)C	inactive	–
CCCCCCCCSCC	inactive	–
C=C(C)C1CCC(C)(O)CC1 (centres undefined)	inactive	–
On1nnc2ccccc21	4.9 µM (active)	–
NC(CO)C(=O)NNCc1ccc(O)c(O)c1O (centres undefined)	inactive	–
O=C(CCNNC(=O)c1ccncc1)NCc1ccccc1	inactive	–
CC(C)NCC(O)COc1cccc2[nH]ccc12 (centres undefined)	inactive	–
N[C@@H](COP(=O)(O)O)C(=O)O	–	7.83% [at 15.8 µM] (inactive)
O=C1CC(c2ccc(Cl)cc2)CC(=O)N1	inactive	–
CCOc1cc(NC(C)=O)ccc1C(=O)OC	inactive	–
CCOC(=O)c1ncn2c1CN(C)C(=O)c1cc(F)ccc1-2	inactive	–
CC(C)N(c1ccccc1)C(C)C	inactive	–
CC(C)(C)c1nnc(NS(=O)(=O)c2ccc(N)cc2)s1	inactive	–
C=CCCCCCCCCCCCC	inactive	–
CCCN1C[C@H](CSC)C[C@@H]2c3cccc4[nH]cc(c34)C[C@H]21	inactive	–
